Experiment [1] is described as follows: NCI Yeast Anticancer Drug Screen. Data for the rad50 strain (AID 155).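 Note: 0% = growth of vehicle-only cultures of the same strain.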 The following applies: S. cerevisiae rad50 strain growth inhibition; at 50.0 µM; hits give high values. The essentials: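 DNA repair mutant yeast, compound exposure, growth read-out; inhibition is taken relative to vehicle.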
Experiment [2] can be described thus: NCI Yeast Anticancer Drug Screen. Data for the mec2-1 strain (AID 157). The following applies: S. cerevisiae mec2-1 strain, at 50.0 µM, hits give high values. The essentials: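 Using mec2-1 yeast: add compound, measure growth, express inhibition versus vehicle-treated cultures.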
The nature of experiment [3]: NCI Yeast Anticancer Drug Screen. Data for the sgs1 mgt1 strain (AID 161).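 Note: 0% = growth of cultures given vehicle only.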 The following applies: S. cerevisiae sgs1 mgt1 strain, at 50.0 µM, hits give high values. The essentials: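 Yeast cells carrying a defined DNA-repair defect were exposed to test compounds. Growth inhibition was measured relative to vehicle-treated controls.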
The nature of experiment [4]: NCI Yeast Anticancer Drug Screen. Data for the cln2 rad14 strain (AID 165).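 Note: 0% = growth equal to vehicle treated cultures.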 The following applies: S. cerevisiae cln2 rad14 strain, at 50.0 µM, hits give high values. In short, it runs like this:
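Yeast strain cln2 rad14, bearing defects in cell cycle control and DNA repair, serves as the test system; values reflect growth inhibition compared with vehicle.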

Experiment [5] can be described thus: NCI Yeast Anticancer Drug Screen. Data for the bub3 strain (AID 167). The following applies: S. cerevisiae bub3 mutant strain, at 50.0 µM, hits give high values. In short, it runs like this: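 In this screen, a yeast mutant lacking normal mitotic checkpoint function is challenged with compound. Relative growth versus vehicle gives the inhibition value.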
A short description of experiment [6]: NCI Yeast Anticancer Drug Screen. Data for the mlh1 rad18 strain (AID 175). Particulars: S. cerevisiae mlh1 rad18 strain growth inhibition; at 50.0 µM; hits give high values. In short, it runs like this: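 Steps: expose repair-defective yeast to compound; measure growth; express inhibition against vehicle-treated controls.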

Compounds without any hit were thinned out: in the full panel of roughly 79,000, 15% have a hit. Values without a mark were called inactive. Active and inactive are the calls of the source. Cut-off read from the data, not from the text of the source: active = growth inhibition above about 70%; inactive = the rest.

For `CC1=CC(C)(C)NC(=S)N1C1CCCCC1`, the growth inhibition was 9.75% in experiment [1]; -6.85% in experiment [2]; 6.3% in experiment [3]; -5% in experiment [4]; 6.55% in experiment [5]; 14.6% in experiment [6].
As for `CCN(CC)CCn1c2ccccc2c(=O)c2c(O)ccc(O)c21`, the growth inhibition in experiment [1] is 14.8%; in experiment [2] it was -1.3%; in experiment [3] it was 3.35%; in experiment [4], 4.45%; in experiment [5], 6.95%; in experiment [6] it was -0.55%.
Consider `CC(C(=O)O)c1ncnn1-c1ccccc1` (stereo not given), for which the growth inhibition in experiment [1] was -3.35%; in experiment [2] it was 41%; in experiment [3], 6.45%; in experiment [4] it was 4.85%; in experiment [5], 10.6%; in experiment [6], 2.65%.
For `CN(CCCN)CCCN`, the growth inhibition is -41.4% in experiment [1]; -11.2% in experiment [2]; -32.6% in experiment [3]; -55.6% in experiment [4]; -28.6% in experiment [5]; -21.7% in experiment [6].
With `COc1ccc(CN(C)C)c(C(O)c2ccccc2)c1` (stereo not given), the growth inhibition in experiment [1] was 9.2%; in experiment [2], -1.75%; in experiment [3] it was 0.7%; in experiment [4] it was 7.6%; in experiment [5] it was 9.5%; in experiment [6] it was 13.2%.
Regarding `CCCCCCNc1ncnc2c1cnn2C`, the growth inhibition in experiment [1] is 5.3%; in experiment [2] it was 6.85%; in experiment [3] it was 1.45%; in experiment [4] it was -17.9%; in experiment [5] it was 38.7%; in experiment [6], 3.4%.
As to `CCC(=O)NC(Nc1cccc(F)c1)(C(F)(F)F)C(F)(F)F`, the growth inhibition in experiment [1] is -28.5%; in experiment [2], -36.6%; in experiment [3], -20.7%; in experiment [4], 13.3%; in experiment [5], -20.9%; in experiment [6], -66.8%.
On to `Nc1ccc(S(=O)(=O)/N=C(\NS(=O)(=O)c2ccc(N)cc2)c2ccccc2)cc1`, for which the growth inhibition was 15.7% in experiment [1]; 0.65% in experiment [2]; 12.2% in experiment [3]; 16.2% in experiment [4]; 5.85% in experiment [5]; 1.45% in experiment [6].
As for `O=C(O)CSc1ncccc1[N+](=O)[O-]`, the growth inhibition is 8.85% in experiment [1]; -0.65% in experiment [2]; -6.05% in experiment [3]; 12.9% in experiment [4]; -32.6% in experiment [5]; 4.35% in experiment [6].
For `COC(=O)/C(C#N)=C(/NCc1ccccc1)Nc1ccccc1`, the growth inhibition in experiment [1] is 20.8%; in experiment [2] it was -13.1%; in experiment [3] it was -8.2%; in experiment [4], 11.4%; in experiment [5], 43.6%; in experiment [6], 21.4%.
Regarding `CN(C)c1ccc(-c2nc(N)nc3c2CCCC3)cc1`, the growth inhibition in experiment [1] is -12.7%; in experiment [2], -12.2%; in experiment [3], -13.3%; in experiment [4] it was 22.4%; in experiment [5], -6%; in experiment [6], -34.2%.
Turning to `CCSC(OC(C)=O)C(Nc1ccc([N+](=O)[O-])cc1[N+](=O)[O-])C(OC(C)=O)C(OC(C)=O)C(COC(C)=O)OC(C)=O` (stereo not given), the growth inhibition in experiment [1] was 23.7%; in experiment [2], 10.8%; in experiment [3] it was 6.2%; in experiment [4] it was 17.2%; in experiment [5], -0.6%; in experiment [6] it was 24.9%.
As for `CCCCC1C2C(S(=O)(=O)c3ccccc3)=NOC2C=CN1C(C)=O` (stereo not given), the growth inhibition in experiment [1] is -6.4%; in experiment [2], -9%; in experiment [3] it was 1.55%; in experiment [4], 7.55%; in experiment [5], 3.25%; in experiment [6] it was 10.3%.
In the case of `Cc1ccc(N=Nc2ccc(N(C)C)cc2)cc1`, the growth inhibition is 18.6% in experiment [1]; -8.05% in experiment [2]; -16.6% in experiment [3]; -51.6% in experiment [4]; -6.2% in experiment [5]; 14.7% in experiment [6].
In the case of `CCN(CC)CCCS/C(N)=N\S(=O)(=O)c1ccc(N)cc1`, the growth inhibition in experiment [1] was -6.35%; in experiment [2] it was -41%; in experiment [3], -20.2%; in experiment [4], -7.8%; in experiment [5], -0.5%; in experiment [6] it was -16.6%.
In the case of `COC(=O)C(C)(N)Cc1ccc(O)c(C)c1` (stereo not given), the growth inhibition is 3.6% in experiment [1]; 10.8% in experiment [2]; 0.5% in experiment [3]; -10.3% in experiment [4]; -4.05% in experiment [5]; -9.9% in experiment [6].
Regarding `c1ccc2c(c1)-c1ccccc1C2N1CCCC1`, the growth inhibition in experiment [1] was 14.2%; in experiment [2] it was 14.8%; in experiment [3], 4.2%; in experiment [4], 10.4%; in experiment [5], -0.85%; in experiment [6], -7.9%.
As to `O=C1NC(Nc2ccccc2)=NC(C(F)(F)F)(C(F)(F)F)N1`, the growth inhibition was -1.5% in experiment [1]; 1.1% in experiment [2]; 36% in experiment [3]; 32.5% in experiment [4]; 39.6% in experiment [5]; -8% in experiment [6].
Turning to `N#Cc1cc(-c2ccccc2)c[nH]c1=O`, the growth inhibition in experiment [1] is -8.55%; in experiment [2], -1.45%; in experiment [3], -4.6%; in experiment [4] it was -36.9%; in experiment [5], -1.25%; in experiment [6], -1.55%.
For `Cc1c2c(cc3c1[nH]c1ccccc13)C(=O)c1ccccc1C2=O`, the growth inhibition was 75.5% (active) in experiment [1]; 68.5% in experiment [2]; 75.8% (active) in experiment [3]; 75.3% (active) in experiment [4]; 68.1% in experiment [5]; 83.3% (active) in experiment [6].

These data come from PubChem BioAssay (NCI).
